Screens as filed in PubChem BioAssay.
HP1b binding inh – HTS for Inhibitors of HP1-beta Chromodomain Interactions with Methylated Histone Tails | AID 540317, 2011 | AlphaScreen HP1-beta / biotin-H3K9me3 peptide binding | Chromobox protein homolog 1 (Homo sapiens), P83916 | Potency, µM (highest dose often 114 µM), most hits filed as inhibitors | 0.56% of 390,000 active; further: nearly all actives have a fitted effect of over 70% in size
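HP1-beta protein (50 nM final) preincubated 30 min at room temperature with biotinylated H3(1-18)K9me3 peptide (50 nM) in PBS pH 7.4, 0.01% Tween-20, then compound added for 30 min. AlphaScreen streptavidin donor/nickel chelate acceptor beads (10 ug/mL final), 30 min dark, luminescence read.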
BAZ2B inh – qHTS Assay for Inhibitors of BAZ2B; Bromodomain adjacent to zinc finger domain protein 2B (Homo sapiens), Q9UIF8; AID 504333, 2011; AlphaScreen BAZ2B-H3K14Ac peptide displacement; 4.4% of 360,000 active; Potency, µM (top dose mostly 114 µM), hits mostly inhibitors; further: nearly all actives have a fitted effect of over 60% in size
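BAZ2B 50 nM plus b-H3(5-23)K14Ac 50 nM, PBS pH 7.4/0.01% Tween-20, 30 min RT; compound added (max 110 uM), 30 min RT; streptavidin donor/Ni-chelate acceptor beads 10 ug/mL final, 20 min dark; AlphaScreen read.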
JMJD2A Tudor – qHTS Assay for Inhibitors of JMJD2A-Tudor Domain. AID 504339, 2011. AlphaScreen JMJD2A-Tudor / H3K4me3 peptide binding. 4.4% of 390,000 active. Potency, µM (top dose mostly 114 µM), most hits filed as inhibitors. Lysine-specific demethylase 4A (Homo sapiens), O75164; further: nearly all actives have a fitted effect of over 50% in size
PLK1 PBD inh – qHTS for Inhibitors of PLK1-PDB (polo-like kinase 1 - polo-box domain): Primary Screen; Serine/threonine-protein kinase PLK1 (Homo sapiens), P53350; 2.8% of 360,000 active; Potency, µM, actives largely listed as inhibitors; Plk1 PBD binding of FITC phosphopeptide, fluorescence polarization; AID 720504, 2013; further: series mostly up to about 57 µM; nearly all actives have a fitted effect of over 65% in size
VDR inh – Inhibitors of the vitamin D receptor (VDR): qHTS; 0.93% of 400,000 active; VDR-SRC2-3 peptide fluorescence polarization, 2 h; AID 504847, 2011; Potency, µM, usual class: inhibitors; Vitamin D3 receptor (Homo sapiens), P11473
Target sequence (P11473 whole entry, looked up): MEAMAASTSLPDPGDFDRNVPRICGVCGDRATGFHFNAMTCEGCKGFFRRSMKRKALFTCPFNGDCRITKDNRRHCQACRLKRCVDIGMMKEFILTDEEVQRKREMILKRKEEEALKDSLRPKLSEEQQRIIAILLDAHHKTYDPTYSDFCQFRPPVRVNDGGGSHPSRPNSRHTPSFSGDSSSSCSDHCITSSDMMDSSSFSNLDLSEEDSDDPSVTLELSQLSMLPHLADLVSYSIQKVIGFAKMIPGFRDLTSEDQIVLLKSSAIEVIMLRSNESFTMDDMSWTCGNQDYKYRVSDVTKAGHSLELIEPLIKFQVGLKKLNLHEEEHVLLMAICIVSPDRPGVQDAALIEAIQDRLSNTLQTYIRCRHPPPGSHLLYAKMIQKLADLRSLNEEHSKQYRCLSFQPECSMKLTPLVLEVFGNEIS
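Inhibition of the VDR/SRC2-3 peptide interaction is quantified by fluorescence polarization. Compounds (23 nl, pintool) incubate with the reagents for 2 hours at ambient room temperature.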
G9a inh – qHTS Assay for Inhibitors of Histone Lysine Methyltransferase G9a | G9a H3K9 monomethylation, AlphaScreen, 2 h | AID 504332, 2011 | Histone-lysine N-methyltransferase EHMT2 (Homo sapiens), Q96KQ7 | 8.8% of 350,000 active | Potency, µM (series often up to 102 µM), actives largely listed as inhibitors; further: nearly all actives have a fitted effect of over 75% in size
Target sequence (Q96KQ7 913-1193 limits assumed): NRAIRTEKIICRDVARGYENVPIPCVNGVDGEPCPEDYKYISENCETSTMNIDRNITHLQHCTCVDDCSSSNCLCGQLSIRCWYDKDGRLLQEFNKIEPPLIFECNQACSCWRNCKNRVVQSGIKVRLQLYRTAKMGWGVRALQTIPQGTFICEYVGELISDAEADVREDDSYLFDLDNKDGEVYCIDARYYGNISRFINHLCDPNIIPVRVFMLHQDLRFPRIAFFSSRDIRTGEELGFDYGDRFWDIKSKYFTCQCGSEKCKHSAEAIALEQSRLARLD
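G9a (20 nM) preincubated 15 min RT with compounds, then 500 nM biotinylated H3K9 peptide and 20 uM SAM added; 2 h RT reaction. Monomethyl-H3K9 product detected by AlphaScreen with anti-H3K9me1 antibody, streptavidin donor and anti-rabbit IgG acceptor beads.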
Large screens that a line does not name were inactive; ! = a repeat was not active. Rows were chosen to be rich in hits. Some 11% of all compounds tested hit in one or more screens of this group. The call rests on the fitted dose curve; in most records, active means well fitted curve in the direction sought with a large enough effect; inconclusive means small, poorly fitted or top-dose-only effect, or another doubt; inactive means no such curve, though single readings can be large; an effect the other way counts as inactive or inconclusive.

CCn1c(SCC(=O)Nc2cc(NC(C)=O)ccc2OC)nnc1-c1ccncc1	none (no result: HP1b binding inh, JMJD2A Tudor, PLK1 PBD inh, VDR inh)
CCOC(=O)N1CCC(N2C(=O)c3ccc(C(=O)Nc4ccc(OC)cc4)cc3C2=O)CC1	none
Cc1ccc(S(=O)(=O)N2CCC(c3nnc(-c4cccc(C)c4)o3)CC2)cc1	VDR inh inconclusive, G9a inh 3.55µM (no result: PLK1 PBD inh)
COc1ccc(N2CCN(C(=O)c3cc(S(=O)(=O)N4CCCCCC4)ccc3OC)CC2)cc1	HP1b binding inh inconclusive, BAZ2B inh inconclusive, JMJD2A Tudor inconclusive, G9a inh 50µM
C[n+]1ccccc1/C=N\O	none (no result: HP1b binding inh, BAZ2B inh, JMJD2A Tudor, PLK1 PBD inh)
FC(F)(F)c1cccc(NC(=S)NNC(=S)Nc2cccc(C(F)(F)F)c2)c1	BAZ2B inh inconclusive, G9a inh 35.5µM (no result: HP1b binding inh, JMJD2A Tudor, PLK1 PBD inh, VDR inh)
O=S(=O)(c1cccs1)N1CCN(S(=O)(=O)c2cccs2)CC1	none
C=CCn1c2ccccc2c2nnc(SC(CC)C(=O)Nc3sc4c(c3C#N)CCCC4)nc21 (stereo not drawn)	none
CCn1c(=O)n(CC)c2cc(N3CCCC3)c(NC(=O)Nc3cc(C)cc(C)c3)cc21	none (no result: PLK1 PBD inh)
CC(C)c1ccccc1NC(=O)C1C2C=CC(C2)C1C(=O)O (stereo not drawn)	none (no result: G9a inh)
CCN(CCO)c1nc(SC)nc2c1sc1nc(-c3ccco3)c3c(c12)CCC3	BAZ2B inh 50µM, PLK1 PBD inh inconclusive, G9a inh inconclusive
Cc1occc1C(=O)N/N=C/C=C\c1ccccc1[N+](=O)[O-]	BAZ2B inh inconclusive, JMJD2A Tudor 89.1µM, PLK1 PBD inh inconclusive, G9a inh inconclusive
COc1ccccc1CNC(=O)CCS(=O)(=O)c1cccs1	G9a inh 45µM
CNC(=O)c1[nH]cnc1C(=O)NCC(=O)OCc1ccccc1	G9a inh 45µM
O=C(Nc1ccc2nc(SCc3ccccc3)sc2c1)c1ccccc1F	none (no result: PLK1 PBD inh)
COC(=O)c1scc(C)c1NC(=O)/C=C/C(=O)O	G9a inh 1.8µM
O=C1N(Cc2cccc(Cl)c2)C[C@@H]2C[C@@H](c3c[nH]c4ccccc34)N3CCC[C@@]123	JMJD2A Tudor inconclusive, G9a inh 35µM
O=C(c1cc2ccccc2cc1O)N1CCN(c2ccccc2O)CC1	JMJD2A Tudor inconclusive, G9a inh 45µM
COc1ccc(N2CCN(C(=O)CCc3ccccc3)CC2)cc1	G9a inh 32µM
Cc1c(Cl)cccc1NC(CC(=O)c1ccccc1)C(=O)OCC(=O)c1cccs1 (stereo not drawn)	VDR inh inconclusive, G9a inh 35µM
CC(=O)NCc1ccc(C(=O)CSc2nnc(C3CC3)n2C2CC2)cc1	JMJD2A Tudor 22µM, VDR inh inconclusive, G9a inh inconclusive
COc1cccc(-c2cnc3c(NC(C)=O)cc(-c4cccc(C(=O)NCCN(C)C)c4)cn23)c1	none (no result: HP1b binding inh, BAZ2B inh, JMJD2A Tudor, VDR inh, G9a inh)
CCc1ccc(NC(=O)C(=O)NCCc2csc(-c3cccc(F)c3)n2)cc1	none (no result: PLK1 PBD inh)
Cc1c(NC(=O)c2ccc(N3CCCC3)c([N+](=O)[O-])c2)cccc1-c1nc2ccccc2s1	G9a inh inconclusive
COc1ccc(S(=O)(=O)N(CC(=O)Nc2ccccc2Cl)Cc2ccccc2)cc1	none (no result: PLK1 PBD inh)
CC(C)=NNC1=NC(C)(C)Cc2ccccc21	none (no result: G9a inh)
C=CCOc1ccc(C2NC(=S)NC(C)=C2C(=O)c2ccccc2)cc1OC (stereo not drawn)	G9a inh 40µM
CCCCOCC(O)CCc1n[nH]c(=S)n1-c1ccccc1 (stereo not drawn)	JMJD2A Tudor inconclusive (no result: G9a inh)
CCc1cc(C(=O)N/N=C/c2ccc(O)cc2O)c2ccccc2n1	BAZ2B inh 44.7µM, JMJD2A Tudor 79.4µM
O=C(Nc1ccccc1C(=O)O)c1cccc(C(=O)Nc2ccccc2C(=O)O)c1	G9a inh inconclusive
O=C(NN1C(=O)/C(=C/c2cccs2)SC1=S)c1ccncc1	VDR inh inconclusive, G9a inh 44.7µM
CC(C)(C)c1ccc(/C=C/C(=O)c2ccc(NC3=NCCCS3)cc2)cc1	BAZ2B inh inconclusive, JMJD2A Tudor inconclusive, VDR inh inconclusive, G9a inh 40µM
O=C1/C(=C/c2cccnc2)Oc2cc(OS(=O)(=O)c3ccc(F)cc3)ccc21	JMJD2A Tudor 39.8µM, VDR inh inconclusive
CC(C)(C)c1cc(/C=C(\C#N)C(N)=S)cc(C(C)(C)C)c1O	VDR inh 35µM, G9a inh 28µM (no result: HP1b binding inh, BAZ2B inh, JMJD2A Tudor, PLK1 PBD inh)
Cc1cc2n(n1)SC(Nc1ccc(F)c(Cl)c1)N2 (stereo not drawn)	JMJD2A Tudor inconclusive, G9a inh 1.4µM
COc1ccccc1CNC(=O)CN(C)CC(=O)Nc1ccccc1Br	none (no result: BAZ2B inh, G9a inh)
Cc1ccc2c(c1)c1cccc3c1n2CCN3CCC(N)=O	HP1b binding inh inconclusive, BAZ2B inh 39.8µM, JMJD2A Tudor 50.1µM, G9a inh inconclusive
CN1/C(=C\C=Nc2cc(S(=O)(=O)N3CCOCC3)ccc2N2CCOCC2)C(C)(C)c2ccccc21	none
CCOC(=O)c1cc(-c2ccc(/C=C3/C(=O)N(c4ccc(C(=O)O)cc4)N=C3C)o2)ccc1Cl	HP1b binding inh inconclusive, BAZ2B inh 18µM, JMJD2A Tudor 14µM, PLK1 PBD inh 0.84µM, VDR inh inconclusive, G9a inh 7.1µM
Cc1[nH]c2ccccc2c1C(O)CN1CCN(c2cccc(C(F)(F)F)c2)CC1 (stereo not drawn)	HP1b binding inh inconclusive, BAZ2B inh 40µM, JMJD2A Tudor 56µM, G9a inh 56µM
CCOc1ccc(OCCSc2nc(C)cc(=O)[nH]2)cc1	PLK1 PBD inh 3.4µM
Cc1ccc(NC(=O)CC(=O)c2ccccc2)cc1C	none
CS/C(=C\[N+](=O)[O-])Nc1ccc(OC(F)(F)F)cc1	G9a inh 50µM
CCc1cccc(C)c1NC(=O)CSc1nnc(CCCOc2ccc(Cl)cc2Cl)n1C	none
COc1ccc(CCNS(=O)(=O)c2cc(-c3cc(C)no3)ccc2OC)cc1OC	none (no result: PLK1 PBD inh)
O=C(CNC(=O)c1ccc(Br)o1)Nc1cccc(S(=O)(=O)N2CCOCC2)c1	G9a inh 50µM
O=C(C1CCN(Cc2ccc(F)cc2)CC1)N(CCO)Cc1ccccc1	JMJD2A Tudor 3.5µM, G9a inh inconclusive
O=C(Cn1c(=O)nc(-c2ccccc2F)c2cc(Cl)ccc21)NCCCc1ccccc1	none (no result: PLK1 PBD inh)
NC(=S)NCc1cccnc1	none
COc1ccc(-c2nc(-c3ccc4c(c3)OCO4)[nH]c2-c2ccc(OC)cc2)cc1	HP1b binding inh inconclusive, BAZ2B inh 18µM, JMJD2A Tudor 13µM
CCOC(=O)C1=C(C)N(C[C@@H]2CC[C@@H](Cc3ccc(-c4ccccc4)cc3)O2)C(=O)NC1c1ccc(SCc2ccco2)c([N+](=O)[O-])c1 (stereo partly drawn)	JMJD2A Tudor 39.8µM, PLK1 PBD inh inconclusive (no result: BAZ2B inh, G9a inh)
O=C(Nc1ccc2nn(-c3ccccc3)nc2c1)c1ccc2c(c1)OCCO2	none (no result: BAZ2B inh)
CCOC(=O)CNC(=O)CSc1nnc(NC(=O)c2ccc(C)cc2)s1	none (no result: BAZ2B inh)
